From the supplement of paper PMC3334620
Over roughly 33,000 sequences, “E-score (-0.5 to 0.5)” has its median near -8e-05; the highest 2% begin near 0.23. For the sample, the highest values were picked, then their nearest neighbours and some sequences at random.

Molecular target: T1, Nrg2 (UniProt P38082)
T1 sequence: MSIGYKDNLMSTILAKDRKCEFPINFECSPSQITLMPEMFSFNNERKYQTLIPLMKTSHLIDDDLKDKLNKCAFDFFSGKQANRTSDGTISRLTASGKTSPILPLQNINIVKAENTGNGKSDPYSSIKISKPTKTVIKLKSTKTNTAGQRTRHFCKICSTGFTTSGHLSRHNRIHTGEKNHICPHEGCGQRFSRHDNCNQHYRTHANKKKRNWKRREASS
Assay: PBM E-score (8-mer binding enrichment) (E-score (-0.5 to 0.5)); higher = stronger / more preferred TF binding
Conditions: protein concentration: 100 nM; construct: GST-full length
Description: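 Universal 'all 10-mer' protein binding microarrays (Agilent AMADID 015681) probed with GST-tagged S. cerevisiae TFs (full-length or DBD) made by in vitro transcription/translation (PURExpress), about 100-200 nM. Bound TF was detected with fluorescent anti-GST. Each ungapped 8-mer (which stands for itself and its reverse complement) is scored by the PBM enrichment score (E-score), a modified Wilcoxon-Mann-Whitney statistic from -0.5 to +0.5, computed with the Universal PBM Analysis Suite. Scale: above 0.35 generally sequence-specific binding.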

In order of rising “PBM E-score” value:
1. CACCGGGG  -0.413
2. CAGGTCAC  -0.271
3. ACTACAGC  -0.271
4. AACAGGCC  -0.202
5. ATTACAGC  -0.18
6. CTAAACCA  -0.179
7. GCCCTCAC  -0.177
8. GGCTGCCA  -0.173
9. ATCCAACG  -0.165
10. CAGATGCA  -0.158
11. ACCCTCCT  -0.14
12. GTGGGCTA  -0.14
13. CTCTGACC  -0.127
14. GATGCTCA  -0.12
15. CACGGGCA  -0.102
16. CCCCTCCC  -0.102
17. AACCTCTA  -0.1
18. TCCTAGGA  -0.0933
19. GCTCAAGC  -0.0931
20. ATCTATGG  -0.0899
21. GGGATCAA  -0.0876
22. CATCTGTC  -0.0868
23. CTCGATCC  -0.0858
24. AACAGATG  -0.0815
25. GAAAAGTC  -0.0781
26. ATTTCCAA  -0.0757
27. CCTTCACC  -0.0756
28. CGGGCTAG  -0.0659
29. GACGCTAC  -0.0645
30. CATCTCAC  -0.0644
31. CTCATAGA  -0.061
32. ACAAGGAT  -0.0601
33. AGTGCTGA  -0.0594
34. AGGCTTTG  -0.058
35. AAGAGAAG  -0.0556
36. AGGCTGAG  -0.0549
37. GCCGTACC  -0.0541
38. CTCATCAC  -0.0539
39. CATACCAC  -0.0447
40. AGACGTCA  -0.0442
41. CATCTCAA  -0.0442
42. CTATCCGA  -0.04
43. GTAAGACA  -0.0374
44. AACAGTGA  -0.0365
45. CGTGCCAA  -0.033
46. ACAGCGGG  -0.0296
47. AATTCCCG  -0.0292
48. ATCATAGG  -0.0259
49. GATCCAAC  -0.0228
50. GTAAACAC  -0.0176
51. TATCCGAA  -0.0137
52. ACTTGTAA  -0.0121
53. CACGGGGC  -0.0105
54. CAGTTGGA  -0.00944
55. GTGAACGA  -0.00481
56. CGTTCCGC  -0.00432
57. GGTAGACC  -0.00427
58. CATCCAAA  -0.00312
59. AGCTTGTA  -0.00311
60. CCTATCAC  -0.00258
61. GGACGTCA  0.00109
62. ACCGCAAG  0.00329
63. ATATGGCA  0.00508
64. CCACGGAA  0.00928
65. AGAATGGC  0.0093
66. AGTCATAT  0.0126
67. CATCTTAG  0.0135
68. TAACGTCA  0.0193
69. AAATGCTA  0.0225
70. AGGGGATC  0.0237
71. ATTACAGA  0.0258
72. GGATACAA  0.0295
73. GACAGTGC  0.0298
74. AAGAGAAA  0.0319
75. TACACCTA  0.0327
76. CCAATACC  0.0351
77. ATGAGATC  0.0358
78. CAGGGTTA  0.0393
79. AATCTTAA  0.0405
80. ATCATCAG  0.0405
81. ATTTCCAG  0.0415
82. AGGAACGG  0.0417
83. CCACTACA  0.045
84. ATATCCGG  0.0451
85. GCACTAAA  0.0452
86. GGTTCAAA  0.0475
87. AAATGAAC  0.0486
88. ACAATACG  0.0515
89. CCCACCCA  0.0597
90. CACGCAGG  0.0602
91. CATTAGAA  0.0605
92. AGAGATTA  0.0613
93. AGTGATCA  0.063
94. GGACATCA  0.0631
95. CATTAAAC  0.0682
96. GCAAACCA  0.0737
97. AAGGGTTA  0.076
98. CGACATCA  0.0768
99. CCAATAAA  0.079
100. GCAATAAC  0.0808
101. TCAATACA  0.0827
102. TAAGTGAA  0.0844
103. TACTAAAA  0.0854
104. ATTGCACC  0.0876
105. CGAAGTTC  0.0952
106. GATTAGAA  0.0967
107. CCAACTAC  0.0973
108. AACTAAAA  0.0978
109. AAACCCAA  0.0986
110. TCACTAAA  0.099
111. AAACTCTG  0.102
112. CTCGGCCA  0.104
113. ACACTACA  0.108
114. GATCTCAA  0.115
115. CATTAAAG  0.119
116. GTACTAAA  0.121
117. TTACTAAA  0.123
118. ATTTTCCC  0.124
119. AATCTCAA  0.124
120. AATTAAAA  0.126
121. ACTACAGA  0.131
122. CGAGATTC  0.143
123. ACAATACA  0.148
124. ATTTCCCA  0.153
125. ATTTCCCC  0.153
126. GATTAAAA  0.157
127. CCCCACCC  0.162
128. TCACTGCA  0.167
129. AAGGGTTG  0.167
130. CATCCGAA  0.168
131. CCTGCTGA  0.171
132. GCAATACC  0.176
133. CCCACCCC  0.177
134. GCCCACCC  0.184
135. CAGGGTGC  0.19
136. AGAATACC  0.191
137. GTACTACA  0.191
138. GCCGCAAC  0.192
139. ACCTGGAA  0.203
140. AATTTCCG  0.206
141. CTCGTTGC  0.212
142. CATCTCAG  0.23
143. AAGAGAAT  0.231
144. CCCACCCG  0.231
145. TGACATCA  0.232
146. ATACTAAA  0.234
147. ATATCCGA  0.235
148. ACTACAGG  0.237
149. ATCATAGA  0.238
150. TCACTACA  0.24
151. ACAATACT  0.241
152. GATCCGAA  0.243
153. ACCCACCC  0.243
154. CTCATCAG  0.247
155. AAGGGTTC  0.248
156. ATTTTCCG  0.249
157. TATTAGAA  0.249
158. CATCTTAA  0.251
159. CATTAAAA  0.252
160. CGAGATTA  0.252
161. ATTTCCAC  0.255
162. ACCCTCCC  0.255
163. CACTAAAA  0.256
164. TATTAAAA  0.262
165. ATTTCCCG  0.264
166. TATCTCAA  0.267
167. ACCGCAAC  0.269
168. GCAATAAA  0.269
169. ACACTAAA  0.271
170. TGACGTCA  0.279
171. GATCCAAA  0.284
172. ACAATACC  0.291
173. GCAATACA  0.298
174. ATTACAGG  0.312
175. CAGGGTTC  0.387
